Anthrax LF prot: anthrax lethal factor protease inhibition; multiplex microsphere protease cleavage assay, LF; inhibition, % at 10 µM; 360,000 compounds, 0.12% hits
MazF activator: MazEF (E. coli) toxin RNase activation. P0AE70. FAM/BHQ RNA-DNA oligo cleavage fluorescence, 5 h. AID 504720. 350,000 compounds, 0.32% hits. activation, % at 20 µM; in the data active means activation above about 50%
Target sequence (P0AE70 whole entry, looked up): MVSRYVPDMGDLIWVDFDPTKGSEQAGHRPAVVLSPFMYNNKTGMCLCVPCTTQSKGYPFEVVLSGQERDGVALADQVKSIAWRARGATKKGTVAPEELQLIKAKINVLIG
VHR inh abs: inhibitors of human VHR1 phosphatase (DUSP3) | P51452 | recombinant VHR phosphatase, pNPP absorbance | inhibition, % at 13.3 µM | 290,000 compounds, 0.52% hits | AID 1654; in the data active means inhibition above about 50%
Target sequence (P51452 whole entry, looked up): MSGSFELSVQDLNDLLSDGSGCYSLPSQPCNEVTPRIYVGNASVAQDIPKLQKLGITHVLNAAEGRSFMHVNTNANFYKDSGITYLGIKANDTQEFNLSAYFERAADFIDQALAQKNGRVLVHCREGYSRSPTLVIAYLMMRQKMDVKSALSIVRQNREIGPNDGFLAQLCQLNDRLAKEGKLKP
Bead autofluor: compound fluorescence in toxin protease inhibitor counterscreen; compound autofluorescence counterscreen, microsphere flow cytometry; stronger effect = higher value; fluorescence intensity (test concentration not listed); 360,000 compounds, 3.1% hits; AID 624483; in the data active means fluorescence intensity above about 16000; inconclusive means no clear call, values can overlap the other calls
BoNT F protease: BoNT F light chain protease inhibition; Multiplex microsphere protease cleavage assay, flow cytometry; inhibition, % at 10 µM; 360,000 compounds, 0.22% hits; in the data active means inhibition above about 35%, passing the limit was not always enough; inconclusive means no clear call, values can overlap the other calls
BoNT A protease: blocks Botulinum neurotoxin A light chain protease | multiplex microsphere protease substrate cleavage, flow cytometry | inhibition, % at 10 µM | 360,000 compounds, 0.17% hits | AID 588499
Each line names hits and unclear results; the compound was inactive in the other large screens. Most compounds without a hit are left out; they make up all but 4% or so of the library. Unless noted, no stated cut-off is given here; in the data, active means inhibition above about 30%; inconclusive means no clear call, values can overlap the other calls; inactive means below that.

CN(C)c1ccc(NC(=O)CN2C(=O)c3ccccc3C2=O)cc1	BoNT F protease 39
CN(c1cccc(F)c1)c1cc2c(c3c1ccn3C)C1CCC2C1 (centres undefined)	none (no result: MazF activator, VHR inh abs)
O=C(NCc1ccccn1)c1ccc(NS(=O)(=O)c2cccc(Cl)c2)cc1	none
CCOC(=O)C1CCCN(c2c(NCCCN(CC)c3ccccc3)c(=O)c2=O)C1 (centres undefined)	Bead autofluor 24139
COC(=O)c1nc(NC(=O)c2ccc(Br)cc2)n[nH]1	none
O=C1/C(=C\c2ccco2)NC(=S)N1c1ccccc1	none
Cc1nc(NC(=O)COC(=O)CCS(=O)(=O)c2ccccc2Cl)c(Cl)cc1Cl	Bead autofluor 20461, BoNT A protease inconclusive
CCOC(=O)N1CCN(c2cc(=O)n(-c3ccc(OCC)cc3)c(=O)[nH]2)CC1	Bead autofluor 22900
CCNc1nnc(SCC(=O)NC2CCCCCC2)s1	none (no result: VHR inh abs)
O=C(CCn1c(=O)oc2ccccc21)NCCN1CCc2ccccc2C1	Bead autofluor 20382
COc1ccc(CCn2c(SCC(=O)Nc3cc(C)on3)nc3ccccc3c2=O)cc1OC	none
COc1ccc(NS(=O)(=O)c2cc([N+](=O)[O-])ccc2NN=Cc2ccccc2OCC(=O)O)cc1	none (no result: VHR inh abs)
CCN1C(=O)[C@H]2[C@@H](c3ccc(C(F)(F)F)cc3)N[C@]3(CCCN(Cc4ccc(F)cc4)C3=O)[C@H]2C1=O	none (no result: VHR inh abs)
O=c1c2ccccc2nc2n1C(CBr)CS2 (centres undefined)	none
O=C(NCc1cccs1)C1CCCN(S(=O)(=O)c2cccs2)C1 (centres undefined)	none
CSCCC(NC(=O)COc1ccccc1)C(=O)N1CCN(c2ccccc2)CC1 (centres undefined)	none (no result: VHR inh abs)
CCn1c(COc2ccc(Cl)c(C)c2)nnc1SCC(=O)N1CCCC1	Bead autofluor 20792, BoNT A protease inconclusive
O=C(c1ccc(-c2ccccc2)cc1)N1CCN(c2ccccc2)CC1	BoNT F protease inconclusive
C=CCN(CC=C)C(=O)c1cccc(OC2CCN(CC(C)(C)C)CC2)c1	none
CN(C)C=Nc1c(Br)cc(Br)c2nonc12	MazF activator 228, BoNT F protease inconclusive, BoNT A protease 71
CC(=O)NC(c1ccccc1)c1nc(-c2ccc(S(C)(=O)=O)cc2)cs1 (centres undefined)	none (no result: MazF activator, VHR inh abs)
Cc1cc2cc(C(c3nnnn3C(C)(C)C)N(Cc3ccco3)CC3CCCO3)c(=O)[nH]c2cc1C (centres undefined)	none
Cc1nc2nc(-c3ccccc3)nn2c(C)c1Cl	none (no result: VHR inh abs)
c1ccc(-n2nnnc2Sc2n[nH]c(-c3ccncc3)n2)cc1	Bead autofluor 24881
Nc1c(S(=O)(=O)c2cccc(Cl)c2)c2nc3ccccc3nc2n1CCN1CCOCC1	Bead autofluor 16491
COc1ccc(S(=O)(=O)N2CCN(c3ccccc3OC)CC2)cc1OC	BoNT F protease inconclusive
CCN(CC)S(=O)(=O)c1ccc(Cl)c(C(=O)Nc2cccnc2)c1	none (no result: Anthrax LF prot, Bead autofluor, BoNT F protease, BoNT A protease)
Cc1ccc(NC(=O)CSc2nnc(-c3ccc(S(=O)(=O)N4CCOCC4)cc3)n2C)cc1	Bead autofluor 19086, BoNT A protease inconclusive
CC(NC(=O)Cc1cccs1)c1ccncc1 (centres undefined)	Bead autofluor 24187
S=c1[nH]ncn1/N=C/c1cccc(Oc2ccccc2)c1	none
CC(=O)N1CC(C)Sc2ccc(S(=O)(=O)N3CCCCC3)cc21 (centres undefined)	none
Cn1c(C(=O)Nc2ccc3c(c2)OCCO3)cc2sccc21	Bead autofluor 16792
COc1ccc(NS(=O)(=O)Cc2ccccc2Cl)cn1	Bead autofluor 23973, BoNT A protease inconclusive
CCCSc1nnc(C(C)C)n1N	Bead autofluor 22250, BoNT A protease inconclusive
Cn1c(CN2CCOCC2)c(C#N)c2ccccc21	Bead autofluor 17523
N#Cc1ccc2ccn(CC(=O)NC3CCCCCC3)c2c1	Bead autofluor 21036
N#Cc1ccc(-c2ccccc2)nc1SCC(=O)c1cc2ccccc2oc1=O	MazF activator 63
Cn1c(=O)oc2cc(S(=O)(=O)NCCC(=O)NC3CCCc4ccccc43)ccc21 (centres undefined)	Bead autofluor 20326
CCOC(=O)c1c(C)[nH]c(C)c1C(=O)COC(=O)c1ccc(S(=O)(=O)N(CC)CC)cc1	Bead autofluor 16763, BoNT A protease inconclusive
C#CCOCCOCCOCCNc1nc(N2CCN(C(=O)CCCCCCCCCCNC(=O)Cn3cc(CCCCCN)nn3)CC2)nc(N2CCN(C(=O)CCCCCCCCCCNC(=O)[C@H]([C@@H](C)CC)n3cc(CCCCN=C(N)N)nn3)CC2)n1	none (no result: VHR inh abs)
C#CCN1c2ccccc2Sc2cccnc21	MazF activator 71.1, BoNT F protease inconclusive
Cc1ccc(NC(=O)Nc2cccc(Cl)c2)c(C(=O)O)c1	none
CC1=C(C(=O)N2CCOCC2)C(c2ccc(Br)cc2)NC(=S)N1c1ccccc1 (centres undefined)	none
CCOC(=O)C1=C(CC)OC(N)=C(C#N)C1c1cc(OC)ccc1OC (centres undefined)	Bead autofluor 21578, BoNT A protease inconclusive
COc1cc(C=O)ccc1OCCSc1ccc(C)cc1	Bead autofluor 18295
COc1ccccc1/C=C1/SC(=S)N(CCC(=O)Nc2cccnc2)C1=O	MazF activator 435
CC(C)(C)NC(=O)CN(C(=O)CCC(=O)Nc1nccs1)c1ccc(F)cc1	none

Screening data (PubChem)
